From the supplement of paper PMC6555819

Test system: PPARg:RXRa 90nM:30nM, anti-RXR (NR concentration 90 nM, RXRa partner concentration 30 nM)
Assay: PBM binding z-score (relative to random genomic background probes); higher = stronger binding; sequences stand for … in GC…GCGATTGACAGCGTAGAATGAAGG
How it was run: (§1)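 Ligand-free nuclear receptor dimers were bound for 1 h to custom Agilent 4×180K protein-binding microarrays. Detection used antibodies against each partner (one per run). Binding z-scores rest on regression-normalized fluorescence, with random background probes as the reference.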

Row | Sequence | PBM binding z-score
1 | ATACCAAGGTGCTCGTGAGGTCGTTGATACTAAC | -0.131
2 | CCAACTAGGTCAAGGACAGTGAATCTCCGCACGC | 4.79
3 | GTAACGAGGGCAAGTTGATAGCAGAGTTTGATGG | 0.807
4 | TCTGCTAGGTCAGTTGGACAGCTAACGAGCTGCC | 1.21
5 | AGTCAAAGCTCAGGACGAGGTAACGTAAAGCACG | -0.117
6 | ACGTACGGGTCAACGAGGTTATAGCACGCGTATA | 3.46
7 | CCTTACGGGTCACTGACAGGTTAGAGCATTTGGA | 3.02
8 | CGAACTAGGTCATCCAGGACAGTCAATACATTGA | 6.22
9 | CAAACTAGGCCAAAGGTCAAAGTCGAGCCAACCA | 11.5
10 | CGTCCAAGGTCAATGTCAGTGAAAGAGACTCGAA | 2.57
11 | TCTATTACTTGAAGGGCAACCGACGAGTCCGTTT | 3.26
12 | TCTTGTAGATCAACAGGAGGTTAAGAACGATCGA | 1.81
13 | TCATATAGGTAAATGCTAGGTGAAAGTCCGATCT | 3.19
14 | TCTAGTTGGTCACGGAGGTCACACAAGACGGGTA | 3.75
15 | CGAACTAGGTCATCCAAGACAGTGAATACATTGA | 5.9
16 | TCTTATAGATCAACAGGAGGTTAAGAAAGATCGA | 2.93
17 | CGAACTAGGTCAGAACAGGAAAGTGAAGGATGAT | 3.33
18 | ATATGTAGGTTATCGCGTCATTCAGTTTGCGCAT | 3.08

Test system: PPARg:RXRa DBDmut IVT, anti-RXR (DBD mutation: RXRa K156A/R161A, NR concentration 270 nM, RXRa partner concentration 90 nM)
Assay: as above
How it was run: as §1

Row | Sequence | PBM binding z-score
19 | TTACCAACGTGAAAGGTCGTTGATGCACGCCTTG | 0.0227
20 | CCTACTGCGCCACGAAAGGTCATTGATTCAGTGA | 0.564
21 | TCATATAGGTAAACGTGAAAGTCGAACGATATGA | 3.9
22 | GGAACGAGGGCAAAGTTGATAGCATCTGTCGACG | 3.97
23 | CCTAGCAGGCCAATCTGGGTGACTCAAGGCTTGA | 2.96
24 | TCTGCTGGGTCAGTTGGTCAGCTAACGAGCTGCC | 2.22
25 | CCTACTAGGTCATGGTCAGCTAATCTACAGTATG | 7.3
26 | TCTGTTAGTTGAAGGGCAACCGACGAGTCCGTTT | 1.61
27 | TCGGCTAGGTCAACGATGGTCAGCTAATCTGCTA | 3.13
28 | AGAATGAGGTTAATAAGATCAGGGAATTGCGGTC | 3.37
29 | AGAACGAGGGCAATGAGTTGATAGTACGGGTGGC | 3.34
30 | AGTCAAAGTTCATCTAGGGAACGTAAGATATGCT | 0.178
31 | ATAACGAGGGCACGCTGAGTTGATAGCAGAGTAG | 4.2
32 | ATCTGTAGGTAACCAAGTTCAGTGAATGCCGAAC | 2.89
33 | AGAACGAGGGCACGCTGAGTTGAGAGCAGAGTAG | 4.1
34 | CTCGAAAGGTCGTGCTGAGGTGAGTATACCAAAC | 0.827
35 | CAAACTAGGTCCAGAGGTCAAAGTCCGCTTCCCG | 2.96
36 | CGTCCAAGGTCAAAGGTCAGTGACGAGATGACGG | 4.07
37 | GGAACGAGGGCAAAGTTGATAGAATCTGTCGACG | 4.01
38 | TCTTGTAGATCAATAGAGGATAAGAAAGTGCGCT | 1.63

Row | Sequence | PBM binding z-score
39 | CGAACCAGGTCAAGGACAGTGAATCTCCGCACGC | 4.75
40 | CCGGCTAGGTCATGGTCAGCTAATCTACAGTATG | 3.44
41 | ATACCAAGGTGCTCGTGAGGTCGTTGATACTAAC | -0.245
42 | CCAACTAGGTCAAGGACAGTGAATCTCCGCACGC | 7.53
43 | GTAACGAGGGCAAGTTGATAGCAGAGTTTGATGG | 3.49
44 | TCTGCTAGGTCAGTTGGACAGCTAACGAGCTGCC | 2.28
45 | AGTCAAAGCTCAGGACGAGGTAACGTAAAGCACG | -0.71
46 | ACGTACGGGTCAACGAGGTTATAGCACGCGTATA | 1.33
47 | CCTTACGGGTCACTGACAGGTTAGAGCATTTGGA | 3.5
48 | CGAACTAGGTCATCCAGGACAGTCAATACATTGA | 8.57
49 | CAAACTAGGCCAAAGGTCAAAGTCGAGCCAACCA | 7.14
50 | CGTCCAAGGTCAATGTCAGTGAAAGAGACTCGAA | 2.67
51 | TCTATTACTTGAAGGGCAACCGACGAGTCCGTTT | 2.52
52 | TCTTGTAGATCAACAGGAGGTTAAGAACGATCGA | 1.71
53 | TCATATAGGTAAATGCTAGGTGAAAGTCCGATCT | 3.92
54 | TCTAGTTGGTCACGGAGGTCACACAAGACGGGTA | 2.31
55 | CGAACTAGGTCATCCAAGACAGTGAATACATTGA | 8.33
56 | TCTTATAGATCAACAGGAGGTTAAGAAAGATCGA | 2.24
57 | CGAACTAGGTCAGAACAGGAAAGTGAAGGATGAT | 7.16
58 | ATATGTAGGTTATCGCGTCATTCAGTTTGCGCAT | 7.52
